Data as given in the supplement of paper PMC13380429.
Unmarked numbers belong to inactive results.

test system: Vero E6 infected with SARS-CoV-2; test: SARS-CoV-2 infection rate relative to infected DMSO; higher = more infection, active = 60 or less; conditions: 24 h

SMILES	SARS-CoV-2 infection rate
CCc1nn(CCO)c(CC)c1Oc1cc(C#N)cc(C#N)c1 [lersivirine] (10 µM)	97%
C=C1C[C@]23C[C@@]1(O)CC[C@H]2[C@@]12C=C[C@H](O)[C@@](C)(C(=O)O1)[C@H]2[C@@H]3C(=O)O (10 µM)	109%
Cc1nnc2n1-c1sc(CCC(=O)N3CCOCC3)cc1C(c1ccccc1Cl)=NC2 [apafant] (10 µM)	112%
CC1=C(CC(=O)O)c2cc(F)ccc2/C1=C\c1ccc(S(C)(=O)=O)cc1 [exisulind] (10 µM)	109%
CC(C)C[C@H](NC(=O)[C@@H](Cc1c[nH]c2ccccc12)NC(=O)[C@H](Cc1ccc(O)cc1)NC(=O)[C@H](CO)NC(=O)[C@H](Cc1c[nH]c2ccccc12)NC(=O)[C@H](Cc1c[nH]cn1)NC(=O)[C@@H]1CCC(=O)N1)C(=O)N[C@@H](CCCNC(=N)N)C(=O)N1CCC[C@H]1C(=O)NCC(N)=O [triptorelin] (10 µM)	110%
OCc1cncc(F)c1 [5-fluoro-3-pyridyl-methanol] (10 µM)	102%
CN1C(=O)CCS(=O)(=O)C1c1ccc(Cl)cc1 (centres undefined) [chlormezanone] (10 µM)	117%
c1cc(-c2cnn3cc(-c4ccc(OCCN5CCCCC5)cc4)cnc23)ccn1 [dorsomorphin] (0.833333 µM)	96.5%
N[C@@H](Cc1ccc(O)cc1)C(=O)NCC(=O)NCC(=O)O (10 µM)	114%
CNC(=O)c1c(I)c(C(=O)NCC(=O)Nc2c(I)c(C(=O)O)c(I)c(C(=O)NCCO)c2I)c(I)c(N(C)C(C)=O)c1I [ioxaglic-acid] (10 µM)	104%
C[C@H](Nc1cc2c(-c3ccc4c(c3)OCO4)noc2cn1)c1ccccc1 (10 µM)	84.5%
C[C@H](NC(=O)Cc1cc(F)cc(F)c1)C(=O)N[C@@H]1C(=O)N(C)c2ccccc2-c2ccccc21 (10 µM)	119%
Cc1ncc(OC[C@@]2(c3cccc(F)c3)C[C@H]2C(=O)Nc2ccc(F)cn2)c(C)n1 [lemborexant] (10 µM)	112%
Cc1ccc(/C(=C\CN2CCCC2)c2cccc(/C=C/C(=O)O)n2)cc1 [acrivastine] (10 µM)	104%
CCC[C@H](Nc1nc(-c2ccc(NC(=O)NCC)c(OC)c2)ncc1C)c1cccnc1 (10 µM)	116%
CC(C)(C)/[N+]([O-])=C/c1ccc(S(=O)(=O)O)cc1S(=O)(=O)O (10 µM)	114%
CCC(CC)Nc1nc(C)c(-c2ccc(OC(F)(F)F)cc2OC)nc1OC (10 µM)	86.5%
CC(C)(C)c1cc(C(C)(C)C)c2c(c1)C(O)(C(F)(F)F)C(=O)O2 (racemic) (10 µM)	95.5%
c1cc(-c2sc(-c3ccncc3)c(-c3ccncc3)c2-c2ccncc2)ccn1 (10 µM)	93%
CCCCCNCC(N)=O [milacemide] (10 µM)	99%
Cc1cc(C(C#N)c2ccc(Cl)cc2)c(Cl)cc1NC(=O)c1cc(I)cc(I)c1O (centres undefined) [closantel] (10 µM)	91.5%
C=CC1=C(C(=O)O)N2C(=O)[C@@H](NC(=O)/C(=N\O)c3csc(N)n3)[C@H]2SC1 [cefdinir] (10 µM)	107%
CN(C)CCCn1cc(C2=C(c3c[nH]c4ccccc34)C(=O)NC2=O)c2ccccc21 (0.833333 µM)	104%
COc1ccc(C2CNC(=O)NC2)cc1O[C@H]1C[C@@H]2CC[C@H]1C2 [atizoram] (10 µM)	93.5%
C#Cc1cnc2nc(O)n(C(CC)CC)c2n1 [tirasemtiv] (10 µM)	104%
CC(=O)/N=c1/sc(S(N)(=O)=O)nn1C [methazolamide] (10 µM)	105%
N#Cc1ccc(COC[C@H]2O[C@@H](n3c(NCc4ccc(Cl)c(Cl)c4)nc4c(N)ncnc43)[C@H](O)[C@@H]2O)cc1 (10 µM)	106%
O=C1CCCCCCCCCCCCCCO1 [oxacyclohexadecan-2-one] (10 µM)	106%
O=C(N[C@H]1CN2CCC1CC2)c1cc2cccc(Cl)c2s1 (10 µM)	86.5%
